Rows were chosen to be rich in hits. Some 3.3% of all compounds tested hit in one or more screens of this group.
Tb PYK inh: T. brucei pyruvate kinase inhibition; Q57TT1; TbPYK enzyme, Kinase-Glo Plus ATP luminescence, 45 min; AID 624173; 0.12% of 410,000 active; Potency, µM (series often up to 76.8 µM), actives largely listed as inhibitors; also: nearly all actives have a fitted effect of over 50% in size
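Quantitative HTS: titrated library compounds versus trypanosomal pyruvate kinase in TEA buffer (pH 7.2) containing KCl, MgCl2, BSA and Tween-20. Reactions were initiated with ADP, 130 uM final. Kinase-Glo Plus luminescence was read after 45 min at RT.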
Giardia FBPA inh: Giardia lamblia aldolase inhibition; A8B2U2; purified Giardia FBPA; Potency, µM (top dose mostly 59.6 µM), hits mostly inhibitors; 0.71% of 290,000 active; also: nearly all actives have a fitted effect of over 55% in size
Target sequence (A8B2U2 whole entry, looked up): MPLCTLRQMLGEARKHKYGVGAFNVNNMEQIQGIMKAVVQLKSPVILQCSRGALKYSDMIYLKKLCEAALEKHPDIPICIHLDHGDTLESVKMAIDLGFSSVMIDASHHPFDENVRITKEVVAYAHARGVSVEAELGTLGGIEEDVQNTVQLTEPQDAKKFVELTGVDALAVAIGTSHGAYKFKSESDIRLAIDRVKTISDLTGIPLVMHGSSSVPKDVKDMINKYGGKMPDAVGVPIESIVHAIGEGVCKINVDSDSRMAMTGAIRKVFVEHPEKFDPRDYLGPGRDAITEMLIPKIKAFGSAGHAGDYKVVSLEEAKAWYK
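Giardia FBPA (40 nM reagent) was preincubated 10 min at RT with compound (up to 57.5 uM final), then substrate plus GAPDH/TPI/NAD/arsenate coupling system with diaphorase/resazurin was added; resorufin fluorescence (525/598 nm) was read after 20 min.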
RE007 growth inh: less growth of the S. pombe RE007 Vpr strain; S. pombe RE007 Vpr strain, BacTiter-Glo ATP luminescence, 24 h; Potency, µM (top dose mostly 92.2 µM), most hits filed as inhibitors; 0.21% of 360,000 active; AID 651644; active = well fitted falling curve with a large enough effect; inconclusive = small, poorly fitted or top-dose-only effect; inactive = no such curve, though single readings can be large or run the other way; also: nearly all actives have a fitted effect of over 50% in size
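Fission yeast strain RE007, carrying one chromosomally integrated HIV-1 vpr copy, was seeded at OD 0.01 in PMG+AL medium with 23 nL pinned compound. After 24 h at 30 °C and 99% humidity, viability was read by BacTiter-Glo luminescence.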
LmPK inhibitor: LmPK (Leishmania mexicana) enzyme inhibition; Q27686; purified LmPK, Kinase-Glo ATP luminescence, 1 h; Potency, µM (top dose mostly 57.5 µM), usual class: inhibitors; 0.37% of 290,000 active
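ATP generated from ADP (0.1 mM) and PEP (0.5 mM) by 0.1 nM LmPK over 1 h at room temperature (pH 7.2 imidazole buffer) was detected by coupled luciferase luminescence. Values were normalized to uninhibited and no-enzyme wells.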
Sm TGR inh: blocks Schistosoma mansoni thioredoxin glutathione reductase; purified TGR, DTNB reduction, TNB absorbance 405 nm; Potency, µM (series often up to 114 µM), actives largely listed as inhibitors; 3% of 360,000 active; also: nearly all actives have a fitted effect of over 60% in size
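First, TGR (20 nM dispensed) and NADPH were mixed with compound. Second, a 15 min room-temperature incubation followed. Third, further NADPH and then DTNB were added to start the reaction. Finally, TNB absorbance was monitored kinetically.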
A number is an active result; [ ] = remark or other dose. Unless noted, calls follow the shape of the dose curve; as a rule, active = well fitted curve in the direction sought with a large enough effect; inconclusive = small, poorly fitted or top-dose-only effect, or another doubt; inactive = no such curve, though single readings can be large; an effect the other way counts as inactive or inconclusive.

For O=C(c1ccc(Br)o1)N1N=C(c2ccc(Cl)cc2)CC1c1ccco1 (stereo unspecified) the results were Tb PYK inh inactive, RE007 growth inh inactive, LmPK inhibitor inactive and Sm TGR inh 45µM.
`CC1CCC2(CC1)NC(=O)N(CC(=O)Nc1sc3c(c1C(N)=O)CCC3)C2=O` (stereo unspecified) gave Tb PYK inh inactive, Giardia FBPA inh inconclusive, RE007 growth inh inactive, LmPK inhibitor inactive and Sm TGR inh 39.8µM.
For COc1ccc(-c2[nH]n(-c3ccc([N+](=O)[O-])cc3)c(=O)c2C=NCCN2CCNCC2)cc1 the results were Giardia FBPA inh inconclusive, LmPK inhibitor 15.8µM and Sm TGR inh inactive.
`CC(=O)Nc1ccc(NC(=O)CSc2nc(N)c(NC(=O)c3ccccc3F)c(=O)[nH]2)cc1` gave Tb PYK inh inactive, RE007 growth inh inactive, LmPK inhibitor inactive and Sm TGR inh 89µM.
Screening Cc1nn(CC(=O)NCCCN2CCCCC2)c(=O)c2cc(-c3ccccc3)nn12 returned Tb PYK inh inactive, Giardia FBPA inh inactive, RE007 growth inh inactive, LmPK inhibitor inactive and Sm TGR inh inactive.
For S=C(Nc1cccnc1)Nc1ccccc1Br the results were Tb PYK inh inactive, Giardia FBPA inh inactive, RE007 growth inh inactive, LmPK inhibitor inactive and Sm TGR inh 6.3µM.
Screening CCN(CCO)c1nc(SC)nc2c1sc1nc(-c3ccco3)c3c(c12)CCC3 returned Tb PYK inh inactive, Giardia FBPA inh inactive, RE007 growth inh inactive, LmPK inhibitor inactive and Sm TGR inh 3.55µM.
Screening O=S(=O)(c1ccc2ccccc2c1)N1CCCCCC1 returned Tb PYK inh inactive, Giardia FBPA inh inactive, RE007 growth inh inactive, LmPK inhibitor inactive and Sm TGR inh inactive.
Screening CC(C(=O)N1CCN(Cc2ccccc2)CC1)n1ncn2cccc2c1=O (stereo unspecified) returned Tb PYK inh inactive, Giardia FBPA inh inactive, RE007 growth inh inactive, LmPK inhibitor inactive and Sm TGR inh inactive.
CSc1ccccc1OCc1cc(C(=O)N2CCN(c3ncccn3)CC2)no1 was read as Tb PYK inh inactive, RE007 growth inh inactive, LmPK inhibitor inactive and Sm TGR inh 40µM.
Screening Cc1ccc(S(=O)(=O)N(CC(=O)NCCSCc2ccco2)c2ccc(F)cc2)cc1 returned Giardia FBPA inh inactive, LmPK inhibitor inactive and Sm TGR inh 13µM.
For CCN(CC)S(=O)(=O)c1ccc(Cl)c(NC(=O)COC(=O)c2ccc([N+](=O)[O-])o2)c1 the results were Tb PYK inh inactive, Giardia FBPA inh inconclusive, RE007 growth inh inactive, LmPK inhibitor inactive and Sm TGR inh 6.3µM.
COc1ccc(NC(=O)CC(c2ccccc2)c2ccco2)cc1 (stereo unspecified) was read as Tb PYK inh inactive, Giardia FBPA inh inactive, RE007 growth inh inactive, LmPK inhibitor inactive and Sm TGR inh 39.8µM.
For CN(CCc1ccccn1)C1CC(=O)N(c2ccc(Cl)cc2)C1=O (stereo unspecified) the results were Tb PYK inh inactive, Giardia FBPA inh inactive, RE007 growth inh 3.2µM, LmPK inhibitor inactive and Sm TGR inh 10µM.
`O=C(CSc1cccc[n+]1[O-])Nc1ccccc1C(F)(F)F` gave Tb PYK inh inactive and RE007 growth inh inactive.
Screening Cc1ccc(-c2csc(NC(=O)C3CC(=O)N(Cc4ccco4)C3)n2)cc1 (stereo unspecified) returned Tb PYK inh inactive, Giardia FBPA inh inactive, RE007 growth inh inactive, LmPK inhibitor inactive and Sm TGR inh inconclusive.
For O=C(Oc1cccc2cccnc12)c1cccs1 the results were Tb PYK inh inactive, Giardia FBPA inh inconclusive, RE007 growth inh 5.01µM, LmPK inhibitor inactive and Sm TGR inh inactive.
O=C(c1cc2ccccc2cc1O)N1CCCC(C(F)(F)F)C1 (stereo unspecified) was read as Tb PYK inh inactive, RE007 growth inh inactive, LmPK inhibitor inactive and Sm TGR inh 28.2µM.
Screening CC[C@H](C)[C@H](NC(=O)[C@H](Cc1ccc(O)cc1)NC(=O)[C@H](Cc1cnc[nH]1)NC(=O)[C@H](CCCNC(=N)N)NC(=O)[C@H](CC(C)C)NC(=O)[C@H](C)NC(=O)[C@H](CO)NC(=O)[C@H](Cc1ccc(O)cc1)NC(=O)[C@H](Cc1ccc(O)cc1)NC(=O)[C@H](CCCNC(=N)N)NC(=O)[C@H](C)NC(=O)[C@H](CC(C)C)NC(=O)[C@H](CC(=O)O)NC(=O)[C@H](CCC(=O)O)NC(=O)[C@H](C)NC(=O)[C@@H]1CCCN1C(=O)[C@H](C)NC(=O)[C@H](CC(=O)O)NC(=O)[C@H](CCC(=O)O)NC(=O)CNC(=O)[C@@H]1CCCN1C(=O)[C@H](CC(N)=O)NC(=O)[C@H](CC(=O)O)NC(=O)[C@@H]1CCCN1C(=O)[C@H](CCCCN)NC(=O)[C@H](CO)NC(=O)[C@@H]1CCCN1C(=O)[C@@H](N)Cc1ccc(O)cc1)C(=O)N[C@@H](CC(N)=O)C(=O)N[C@@H](CC(C)C)C(=O)N[C@@H](CC(C)C)C(=O)N[C@H](C(=O)N[C@@H](CCCNC(=N)N)C(=O)N1CCC[C@H]1C(=O)N[C@@H](CCCNC(=N)N)C(=O)N[C@@H](Cc1ccc(O)cc1)C(N)=O)[C@@H](C)O returned Giardia FBPA inh inactive.
COc1cccc(-c2nc(CS(=O)CC(=O)NC(C)CCc3ccccc3)c(C)o2)c1 (stereo unspecified) was read as Tb PYK inh inactive, RE007 growth inh inactive, LmPK inhibitor inactive and Sm TGR inh 10µM.
CC(C)Sc1nc(SCC(=O)NCc2ccco2)c2c3c(sc2n1)COC(C)(C)C3 was read as Tb PYK inh inactive, Giardia FBPA inh inactive, RE007 growth inh inactive, LmPK inhibitor inactive and Sm TGR inh 28.2µM.
`C=CCn1c(SCC(=O)Nc2c(C)n(C)n(-c3ccccc3)c2=O)nc2scc(-c3ccccc3)c2c1=O` gave Tb PYK inh inactive, Giardia FBPA inh inactive, RE007 growth inh inactive, LmPK inhibitor inactive and Sm TGR inh inactive.
For Cn1c(N)c(C(=O)COC(=O)C2CCCCC2)c(=O)n(C)c1=O the results were Tb PYK inh inactive, Giardia FBPA inh inactive, RE007 growth inh inactive, LmPK inhibitor inactive and Sm TGR inh inactive.
O=C(Cn1nc(Cl)nc1Cl)c1ccc2c(c1)OCCO2 was read as Tb PYK inh inactive, Giardia FBPA inh inactive, RE007 growth inh inconclusive, LmPK inhibitor inactive and Sm TGR inh 20µM.
`CCn1c(C)nc2cc(C(=O)N/N=C/c3ccc(O)c(O)c3O)ccc21` gave Tb PYK inh inconclusive, Giardia FBPA inh 12.6µM, RE007 growth inh inactive and LmPK inhibitor inactive.
Screening O=C1c2cccc3cccc(c23)C(=O)N1c1nccs1 returned Tb PYK inh inactive, Giardia FBPA inh inactive, RE007 growth inh inactive, LmPK inhibitor inactive and Sm TGR inh inactive.
`COCCn1c(CN2CCN(C(c3ccccc3)c3ccccc3)CC2)nc2c1c(=O)n(C)c(=O)n2C` gave Tb PYK inh inactive, Giardia FBPA inh inactive, RE007 growth inh inactive, LmPK inhibitor inactive and Sm TGR inh inactive.
Screening CN1C(=O)c2ccccc2Sc2ccc(NC(=O)Nc3ccccc3F)cc21 returned Tb PYK inh inactive and Sm TGR inh inactive.
For O=C(O)CCCN1C(=O)/C(=C\c2ccco2)SC1=S the results were Tb PYK inh inconclusive, Giardia FBPA inh inconclusive, RE007 growth inh inactive, LmPK inhibitor inactive and Sm TGR inh inconclusive.
For COc1ccc(C(C)=O)cc1Cc1c(O)[nH]c(=S)[nH]c1=O the results were Tb PYK inh inconclusive, Giardia FBPA inh inconclusive, RE007 growth inh inactive, LmPK inhibitor inactive and Sm TGR inh inactive.
`Cc1ccc(-c2nc3ccccc3nc2-c2ccccc2)cc1` gave Tb PYK inh inactive, Giardia FBPA inh inactive, RE007 growth inh inactive, LmPK inhibitor inactive and Sm TGR inh inactive.
Screening O=C(O)C(c1ccccc1)N1C(=O)/C(=C\c2ccc(-c3ccccc3Cl)o2)SC1=S (stereo unspecified) returned Tb PYK inh inactive, Giardia FBPA inh inactive, RE007 growth inh inactive, LmPK inhibitor inactive and Sm TGR inh 14.1µM.
`O=C(COC(=O)C1CC(O)CN1S(=O)(=O)c1ccccc1[N+](=O)[O-])c1ccc[nH]1` (stereo unspecified) gave Tb PYK inh inactive, RE007 growth inh inactive and Sm TGR inh inactive.

High-throughput results from PubChem BioAssay.
